# According to PubChem BioAssay AID651871 (Sanford-Burnham Center for Chemical Genomics, 2012):
# System: HL-1
# Assay: cardiomyocyte survival under oxidative or metabolic stress – cell-based, panel, H9c2 and HL-1, ATP luminescence, set 2, SAR follow-up (AID 651871);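 further: cells exposed to stressor for 2 h before ATP readout; reference of the scale not given here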
# Settings: H9c2/HL-1 cardiomyocytes, 2-deoxyglucose stress, with 2-deoxyglucose
# [1] = run 9, at 79 µM (top of the series)
structure (smiles),measurement,setting,value
CCOC(=O)c1cccc(NC(=O)CNC(=O)c2cc(-c3cc(OC)c(OC)c(OC)c3)nc3ccccc23)c1,activity (protection/inhibition),[1],91.8%
COc1ccc2nc(-c3cc(OC)c(OC)c(OC)c3)cc(C(=O)NCC(=O)Nc3ccc(C(C)=O)cc3)c2c1,activity (protection/inhibition),[1],90%
COc1ccc2c(c1OC)C(=O)N1c3ccccc3C(=O)N(Cc3cccc(Cl)c3Cl)C21 (stereo not given),activity (protection/inhibition),"run 9, at 19.8 µM (top of the series)",50.7%
same,activity (protection/inhibition),"run 9, at 39.5 µM (top of the series)",55.4%
same,activity (protection/inhibition),[1],-7.08%
